Source: PubChem BioAssay AID2162 (National Center for Advancing Translational Sciences (NCATS), 2009)
Inconclusive results are not listed. A number with no mark means an inactive call. Calls come from the whole dose curve; as a rule, active = well fitted inhibition curve with a large enough effect; inconclusive = small, poorly fitted or top-dose-only effect; inactive = flat fitted curve, though single readings scatter.

Target: Polyunsaturated fatty acid lipoxygenase ALOX12 (Homo sapiens) (UniProt P18054)
Sequence (P18054 whole entry, looked up): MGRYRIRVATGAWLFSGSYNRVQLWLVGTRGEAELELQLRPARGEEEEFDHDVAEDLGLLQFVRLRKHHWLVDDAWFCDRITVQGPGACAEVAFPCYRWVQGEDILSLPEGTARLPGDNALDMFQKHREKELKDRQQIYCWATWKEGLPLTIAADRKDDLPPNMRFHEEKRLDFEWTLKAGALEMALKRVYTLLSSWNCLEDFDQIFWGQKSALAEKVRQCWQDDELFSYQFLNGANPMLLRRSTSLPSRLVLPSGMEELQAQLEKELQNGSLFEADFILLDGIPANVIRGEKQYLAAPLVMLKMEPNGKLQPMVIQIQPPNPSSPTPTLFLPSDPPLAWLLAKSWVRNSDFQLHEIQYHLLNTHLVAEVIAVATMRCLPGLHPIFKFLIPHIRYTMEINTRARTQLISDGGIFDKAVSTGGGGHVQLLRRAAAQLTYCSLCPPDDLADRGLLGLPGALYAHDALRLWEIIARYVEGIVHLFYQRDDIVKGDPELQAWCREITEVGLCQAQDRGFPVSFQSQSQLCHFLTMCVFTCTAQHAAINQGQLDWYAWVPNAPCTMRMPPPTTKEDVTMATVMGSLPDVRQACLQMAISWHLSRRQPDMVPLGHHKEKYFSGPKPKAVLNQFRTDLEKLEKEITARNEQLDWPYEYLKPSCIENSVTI
Assay: Confirmation qHTS Assay for Inhibitors of 12-hLO (12-human lipoxygenase)
Settings: purified 12-hLO, xylenol orange absorbance; stronger effect = lower value
From the text: Assay Provider: Holman, T.R., University of California, Santa Cruz Screening Center PI: Austin, Christopher P. Screening Center: NIH Chemical Genomics Center Human lipoxygenase 12hLO is a member of the closely related lipoxygenase family of enzymes which catalyze the site-specific oxidation of arachidonic acid to various hormone precursor molecules and as such is a candidate for drug development in a variety of disease areas, such as cancer and inflammation. Inhibition of 12hLO activity was screened by utilizing arachidonic acid as a substrate. The extent of hydroperoxide product formation was measured by a secondary chromogenic reaction in which xylenol orange (XO, Sigma-Aldrich, cat. number 39,818-7) reacts with the ferric ions produced from the reaction between the hydroperoxide and ferrous ions. The Fe(III)-XO complex is characterized with red-shifted absorbance at 560 nm. A purified preparation of human 12hLO was supplied by Professor Ted Holman, University of California, Santa Cruz. This assay includes some confirmation and follow-up compounds for related primary screening assay AID 1452.
Assay Protocol: Buffer: 25 mM Hepes pH 7.0, 0.01% Triton X-100. […] The absorbance at 405 and 573 nm were measured using ViewLux (Perkin-Elmer) High-throughput CCD imager and absorbance protocol settings. The 573-to-405 absorbance ratio was used to compute reaction progress.

In the case of `CCC(C)C(=O)c1c(O)c(C)c2oc3c(C)c(O)c(C(=O)C(C)CC)c(O)c3c2c1O` (stereo unspecified), the activity change, negative = inhibition is reported as -25.9%.
